Source: paper PMC9911399, “Two distinct binding modes provide the RNA-binding protein RbFox with extraordinary sequence specificity”
Numbering of substitutions follows the chain as printed; changes in the protein carry UniProt numbers. Whole data set: some 16,000 sequences, median “ka relative to ugcaugu” near 0.096, cut for the highest 2% near 0.35. This excerpt belongs to a sample that is enriched for the highest values.

T1: RBFOX1 RRM RbFoxmut (Fox-RRM*) (Homo sapiens, UniProt Q9NWB1 109-208, R118D;E147R;N151S;E152T)
T1 sequence: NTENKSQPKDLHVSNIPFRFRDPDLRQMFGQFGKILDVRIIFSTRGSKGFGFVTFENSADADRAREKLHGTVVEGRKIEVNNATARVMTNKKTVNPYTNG

B1: UUAGACU (DNA:RNA)
RNA: GGGAGACCGGAAUUCAGAUUGUCCUUAGACUUUAAAUCCCGUCGUAGCCACCA
DNA 1: CAATCTGAATTCCGGTCTCCC
DNA 2: TGGTGGCTACGACGGGATT
B2: UCGUAUC (DNA:RNA)
RNA: B1 RNA with U26C, A27G, G28U, C30U, U31C
DNA 1: CAATCTGAATTCCGGTCTCCC
DNA 2: TGGTGGCTACGACGGGATT
B3: UCGAAUC (DNA:RNA)
RNA: B1 RNA with U26C, A27G, G28A, C30U, U31C
DNA 1: CAATCTGAATTCCGGTCTCCC
DNA 2: TGGTGGCTACGACGGGATT
B4: UCGAAUG (DNA:RNA)
RNA: B1 RNA with U26C, A27G, G28A, C30U, U31G
DNA 1: CAATCTGAATTCCGGTCTCCC
DNA 2: TGGTGGCTACGACGGGATT
B5: UCGAUUC (DNA:RNA)
RNA: B1 RNA with U26C, A27G, G28A, A29U, C30U, U31C
DNA 1: CAATCTGAATTCCGGTCTCCC
DNA 2: TGGTGGCTACGACGGGATT
B6: UCGAAAU (DNA:RNA)
RNA: B1 RNA with U26C, A27G, G28A, C30A
DNA 1: CAATCTGAATTCCGGTCTCCC
DNA 2: TGGTGGCTACGACGGGATT
B7: UCGAUUG (DNA:RNA)
RNA: B1 RNA with U26C, A27G, G28A, A29U, C30U, U31G
DNA 1: CAATCTGAATTCCGGTCTCCC
DNA 2: TGGTGGCTACGACGGGATT
B8: CCAUUAU (DNA:RNA)
RNA: B1 RNA with U25C, U26C, G28U, A29U, C30A
DNA 1: CAATCTGAATTCCGGTCTCCC
DNA 2: TGGTGGCTACGACGGGATT
B9: GUGGCUG (DNA:RNA)
RNA: B1 RNA with U25G, A27G, A29C, C30U, U31G
DNA 1: CAATCTGAATTCCGGTCTCCC
DNA 2: TGGTGGCTACGACGGGATT
B10: UUGGCUG (DNA:RNA)
RNA: B1 RNA with A27G, A29C, C30U, U31G
DNA 1: CAATCTGAATTCCGGTCTCCC
DNA 2: TGGTGGCTACGACGGGATT
B11: UUGGCUA (DNA:RNA)
RNA: B1 RNA with A27G, A29C, C30U, U31A
DNA 1: CAATCTGAATTCCGGTCTCCC
DNA 2: TGGTGGCTACGACGGGATT
B12: UUGGCUC (DNA:RNA)
RNA: B1 RNA with A27G, A29C, C30U, U31C
DNA 1: CAATCTGAATTCCGGTCTCCC
DNA 2: TGGTGGCTACGACGGGATT
B13: GUGGCUC (DNA:RNA)
RNA: B1 RNA with U25G, A27G, A29C, C30U, U31C
DNA 1: CAATCTGAATTCCGGTCTCCC
DNA 2: TGGTGGCTACGACGGGATT
B14: GUGUGGC (DNA:RNA)
RNA: B1 RNA with U25G, A27G, G28U, A29G, C30G, U31C
DNA 1: CAATCTGAATTCCGGTCTCCC
DNA 2: TGGTGGCTACGACGGGATT
B15: GAACUCU (DNA:RNA)
RNA: B1 RNA with U25G, U26A, G28C, A29U
DNA 1: CAATCTGAATTCCGGTCTCCC
DNA 2: TGGTGGCTACGACGGGATT
B16: CGGUAAG (DNA:RNA)
RNA: B1 RNA with U25C, U26G, A27G, G28U, C30A, U31G
DNA 1: CAATCTGAATTCCGGTCTCCC
DNA 2: TGGTGGCTACGACGGGATT
B17: CCGGUCA (DNA:RNA)
RNA: B1 RNA with U25C, U26C, A27G, A29U, U31A
DNA 1: CAATCTGAATTCCGGTCTCCC
DNA 2: TGGTGGCTACGACGGGATT
B18: UGCGACA (DNA:RNA)
RNA: B1 RNA with U26G, A27C, U31A
DNA 1: CAATCTGAATTCCGGTCTCCC
DNA 2: TGGTGGCTACGACGGGATT
B19: CUGUGGC (DNA:RNA)
RNA: B1 RNA with U25C, A27G, G28U, A29G, C30G, U31C
DNA 1: CAATCTGAATTCCGGTCTCCC
DNA 2: TGGTGGCTACGACGGGATT
B20: UGGCUGU (DNA:RNA)
RNA: B1 RNA with U26G, A27G, G28C, A29U, C30G
DNA 1: CAATCTGAATTCCGGTCTCCC
DNA 2: TGGTGGCTACGACGGGATT
B21: UGGGCUC (DNA:RNA)
RNA: B1 RNA with U26G, A27G, A29C, C30U, U31C
DNA 1: CAATCTGAATTCCGGTCTCCC
DNA 2: TGGTGGCTACGACGGGATT
B22: CUGGCUG (DNA:RNA)
RNA: B1 RNA with U25C, A27G, A29C, C30U, U31G
DNA 1: CAATCTGAATTCCGGTCTCCC
DNA 2: TGGTGGCTACGACGGGATT
B23: UGGGGGC (DNA:RNA)
RNA: B1 RNA with U26G, A27G, A29G, C30G, U31C
DNA 1: CAATCTGAATTCCGGTCTCCC
DNA 2: TGGTGGCTACGACGGGATT
B24: UGGGCUG (DNA:RNA)
RNA: B1 RNA with U26G, A27G, A29C, C30U, U31G
DNA 1: CAATCTGAATTCCGGTCTCCC
DNA 2: TGGTGGCTACGACGGGATT
B25: GGUGCCG (DNA:RNA)
RNA: B1 RNA with U25G, U26G, A27U, A29C, U31G
DNA 1: CAATCTGAATTCCGGTCTCCC
DNA 2: TGGTGGCTACGACGGGATT
B26: CCCAUAA (DNA:RNA)
RNA: GGGAGACCGGAAUUCAGAUUGUCCCCCAUAAUUAAAUCCCGUCGUAGCCACCA
DNA 1: CAATCTGAATTCCGGTCTCCC
DNA 2: TGGTGGCTACGACGGGATT
B27: CGUUUAU (DNA:RNA)
RNA: B26 RNA with C26G, C27U, A28U, A31U
DNA 1: CAATCTGAATTCCGGTCTCCC
DNA 2: TGGTGGCTACGACGGGATT
B28: GCGCGCA (DNA:RNA)
RNA: B26 RNA with C25G, C27G, A28C, U29G, A30C
DNA 1: CAATCTGAATTCCGGTCTCCC
DNA 2: TGGTGGCTACGACGGGATT
B29: GCACAUG (DNA:RNA)
RNA: B1 RNA with U25G, U26C, G28C, C30U, U31G
DNA 1: CAATCTGAATTCCGGTCTCCC
DNA 2: TGGTGGCTACGACGGGATT
B30: GCAUGUC (DNA:RNA)
RNA: B26 RNA with C25G, C27A, A28U, U29G, A30U, A31C
DNA 1: CAATCTGAATTCCGGTCTCCC
DNA 2: TGGTGGCTACGACGGGATT
B31: GCAGAUG (DNA:RNA)
RNA: B1 RNA with U25G, U26C, C30U, U31G
DNA 1: CAATCTGAATTCCGGTCTCCC
DNA 2: TGGTGGCTACGACGGGATT
B32: GCGCAUA (DNA:RNA)
RNA: B26 RNA with C25G, C27G, A28C, U29A, A30U
DNA 1: CAATCTGAATTCCGGTCTCCC
DNA 2: TGGTGGCTACGACGGGATT
B33: GCAUAUG (DNA:RNA)
RNA: B1 RNA with U25G, U26C, G28U, C30U, U31G
DNA 1: CAATCTGAATTCCGGTCTCCC
DNA 2: TGGTGGCTACGACGGGATT
B34: GCGCAUG (DNA:RNA)
RNA: B26 RNA with C25G, C27G, A28C, U29A, A30U, A31G
DNA 1: CAATCTGAATTCCGGTCTCCC
DNA 2: TGGTGGCTACGACGGGATT
B35: GCAUGUG (DNA:RNA)
RNA: B26 RNA with C25G, C27A, A28U, U29G, A30U, A31G
DNA 1: CAATCTGAATTCCGGTCTCCC
DNA 2: TGGTGGCTACGACGGGATT
B36: GUCCGUC (DNA:RNA)
RNA: B26 RNA with C25G, C26U, A28C, U29G, A30U, A31C
DNA 1: CAATCTGAATTCCGGTCTCCC
DNA 2: TGGTGGCTACGACGGGATT

molecular target: T1, RBFOX1 RRM RbFoxmut (Fox-RRM*); assay: EMSA; HiTS-Eq, 1 nM pool, 10 min; buffer printed only for the single-RNA assays: 10 mM Tris pH 7.5, 150 mM NaCl, 3.4 mM EDTA, 0.001% NP-40, 30 C; settings: tags: His6 N-terminal (pET28a); label: 5' 32P
How it was run: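 Relative association constants, normalised to the cognate motif, were derived by comparing read counts of each RNA species with those of the control reaction. The RNA sequenced was the free fraction, separated by 8% native PAGE after a 10 min equilibration in 50 µL of 1 nM 5′-radiolabelled RNA (7 randomized nucleotides) with increasing concentrations of purified wild-type or mutant RbFox RRM.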

Q: B1 was tested. Which binding signal did it give?
A: 0.0743 KA relative to UGCAUGU

Q: For B2, which binding signal is on record?
A: 0.192 KA relative to UGCAUGU

Q: Which binding signal does the source give for B3 here?
A: 0.36 KA relative to UGCAUGU

Q: For B4, which binding signal is on record?
A: 1.31 KA relative to UGCAUGU

Q: B5 was tested. Which binding signal did it give?
A: 0.115 KA relative to UGCAUGU

Q: How did the binding signal turn out when B6 was run?
A: 0.0789 KA relative to UGCAUGU

Q: With B7 as the binder, how does the binding signal read?
A: 0.239 KA relative to UGCAUGU

Q: Which binding signal does the source give for B8 here?
A: 0.131 KA relative to UGCAUGU

Q: Which binding signal does the source give for B9 here?
A: 0.549 KA relative to UGCAUGU

Q: Which binding signal does the source give for B10 here?
A: 0.435 KA relative to UGCAUGU

Q: For B11, which binding signal is on record?
A: 0.168 KA relative to UGCAUGU

Q: How did the binding signal turn out when B12 was run?
A: 0.134 KA relative to UGCAUGU

Q: B13 was tested. Which binding signal did it give?
A: 0.125 KA relative to UGCAUGU

Q: With B14 as the binder, how does the binding signal read?
A: 0.132 KA relative to UGCAUGU

Q: How did the binding signal turn out when B15 was run?
A: 0.053 KA relative to UGCAUGU

Q: B16 was tested. Which binding signal did it give?
A: 0.0872 KA relative to UGCAUGU

Q: B17 was tested. Which binding signal did it give?
A: 0.0703 KA relative to UGCAUGU

Q: Which binding signal does the source give for B18 here?
A: 0.0626 KA relative to UGCAUGU

Q: B19 was tested. Which binding signal did it give?
A: 0.102 KA relative to UGCAUGU

Q: B20 was tested. Which binding signal did it give?
A: 0.299 KA relative to UGCAUGU

Q: B21 was tested. Which binding signal did it give?
A: 0.115 KA relative to UGCAUGU

Q: For B22, which binding signal is on record?
A: 0.431 KA relative to UGCAUGU

Q: B23 was tested. Which binding signal did it give?
A: 0.0983 KA relative to UGCAUGU

Q: Which binding signal does the source give for B24 here?
A: 0.462 KA relative to UGCAUGU

Q: With B25 as the binder, how does the binding signal read?
A: 0.128 KA relative to UGCAUGU

Q: With B26 as the binder, how does the binding signal read?
A: 0.0954 KA relative to UGCAUGU

Q: B27 was tested. Which binding signal did it give?
A: 0.147 KA relative to UGCAUGU

Q: For B28, which binding signal is on record?
A: 0.13 KA relative to UGCAUGU

Q: With B29 as the binder, how does the binding signal read?
A: 0.128 KA relative to UGCAUGU

Q: B30 was tested. Which binding signal did it give?
A: 0.492 KA relative to UGCAUGU

Q: With B31 as the binder, how does the binding signal read?
A: 0.142 KA relative to UGCAUGU

Q: Which binding signal does the source give for B32 here?
A: 0.152 KA relative to UGCAUGU

Q: How did the binding signal turn out when B33 was run?
A: 0.197 KA relative to UGCAUGU

Q: For B34, which binding signal is on record?
A: 1.33 KA relative to UGCAUGU

Q: Which binding signal does the source give for B35 here?
A: 0.954 KA relative to UGCAUGU

Q: For B36, which binding signal is on record?
A: 0.0864 KA relative to UGCAUGU
